Compounds without any hit were thinned out: in the full panel of roughly 83,000, 20% have a hit.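 Method: cells in 96-well plates; compound added at one concentration; 48 h incubation; percent growth measured; values under 10 scored active.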 Values without a mark were called inactive. Activity calls are given as the source filed them.

This experiment deals with HL-60(TB) leukemia. In words: NCI-60 one-dose screen, 48 h (100 = growth as untreated, 0 = no growth, -100 = all killed). The note with it: 10 µM unless noted.

`C[C@@H]1COCCN1c1cc(C2([S@](C)(=N)=O)CC2)nc(-c2ccnc3[nH]ccc23)n1`: the growth is -9.62% (active). For `CN1CCN(Cc2ccc(NC(=O)c3cncc(C#Cc4cnc(N)c5cnccc45)c3)cc2C(F)(F)F)CC1`, the growth is -25% (active). Turning to `CC(=O)Nc1c(Cl)cc2c(c1Cl)Cc1cc([N+](=O)[O-])ccc1-2`, the growth was 96.3%. Consider `COc1cc(C2C=C(c3ccc(Cl)cc3)N=C3SC(C)=CN32)cc(OC)c1OC` (stereo unspecified), for which the growth was 93.6%.

For `O=C1/C(=C/c2ccc([N+](=O)[O-])s2)Oc2ccccc21`, the growth was -7.99% (active).

For the compound `COc1cc(/C=C/C(=O)c2c(C)[n+]([O-])c3ccccc3[n+]2[O-])ccc1O`, the growth was 102%.

Take `Nc1nc(N)c2cc(NCc3ccc(Cl)c(Cl)c3)ccc2n1`: the growth is -65.7% (active).

`CC(C)C[C@H](NC(=O)Cn1ccc(NCc2ccccc2)cc1=O)B(O)O`: the growth is 3.72% (active). As to `COc1ccc2[nH]cc(C3(c4c[nH]c5ccc(OC)cc45)C(=O)Nc4ccc(Cl)cc43)c2c1`, the growth is 10.9%. The same measure for `CCCCCCOc1ccc(/C=C/C(=O)c2ccc(B(O)O)cc2)cc1`: 18.5%. With `CCCCCc1c(C)[nH]c(/C=C2\N=C(c3ccc[nH]3)C=C2CC)c1C`, the growth is -62% (active). Under `O=C(Nc1c(Cl)cc(Cl)cc1Cl)ON=C1CCCCC1` stands 101%; under `C(CCCSC1=NCCN1)CCSC1=NCCN1`, 76.2%; under `CN1CCN(c2ccc3nc(-c4cc(C(C)(C)C)c(O)c(C(C)(C)C)c4)[nH]c3c2)CC1`, 68.6%. The same measure for `CCOC(=O)c1cc2c(n1Cc1cccc(OC)c1)-c1oncc1CCC2`: 7.26% (active); for `O=C(Nc1ccc(I)cc1F)c1cc(I)ccc1O`: -25.2% (active). As for `CCOc1nc(-c2ccccc2)cc2c(O)c(C(=O)n3nc(C)cc3C)[nH]c(=O)c12`, the growth is 103%.

Take `CC1CC2C3CCC4=CC(=O)CCC4(C)C3CCC2(C)C1(O)C(=O)CO` (stereo unspecified): the growth was 75.4%. Regarding `COc1c(N2CC3CCCN(C(C)=O)C3C2)c(F)cc2c(=O)c(C(=O)N[C@H]3C(O)[C@@H](O)C(CO)O[C@H]3O)cn(C3CC3)c12` (stereo partly specified), the growth is 103%. The same measure for `CCCCc1ccc(NS(=O)(=O)c2cc3c4c(c2)CCN4C(=O)CC3)cc1`: -23.6% (active); for `CCOC(=O)C1=C(c2ccccc2)NC(=O)NC1CN1C(=O)c2ccccc2C1=O` (stereo unspecified): 57.4%. Under `O=c1oc2ccccc2c(Cl)c1Cl` stands 41.4%; under `Nc1nc2c(c3cnccc13)C(c1cccc(Cl)c1)Cc1cnccc1-2` (stereo unspecified), 4.89% (active); under `O=C(NCCCNc1cc(-c2cn(-c3ccccc3)nc2-c2cccc(O)c2)ccn1)c1cccc(O)c1`, 35.2%.

With `O=C(Nc1ccc(C23CC4CC(CC(c5ccccc5)(C4)C2)C3)cc1)c1cccs1`, the growth is 51%.

Take `CCN1C(=O)N(c2ccccc2)C2Nn3c(s/c(=C4\C(=O)N(C(C)C)c5ccccc54)c3=O)=NC21` (stereo unspecified): the growth was 97.8%. For the compound `O=C(N/N=C/[C@H](O)[C@H](O)[C@H](O)CO)c1ccc(NC(=O)c2cccnc2)cc1`, the growth was 100%. The same measure for `CCN(CC)CCN1C(=O)c2c(c(C)c3c(oc4cc(OC)ccc43)c2C)C1=O`: 85.8%; for `COc1ccc(-n2cc(-c3ccccc3)c3c(SCC(=O)N/N=C/c4ccc([N+](=O)[O-])cc4)ncnc32)cc1`: 103%; for `COc1ccc(CN2c3ccccc3Oc3ccccc32)cc1O`: 15.6%.

`CCOC(=O)c1c(-c2ccc(Cl)cc2)c(C#N)c2c(C#N)c(N)nn2c1N`: the growth was 43.4%. In the case of `COc1ncc(-c2ccc3nccc(C#CCN4CCN(S(C)(=O)=O)CC4)c3c2)cc1NS(=O)(=O)c1ccc(F)cc1F`, the growth was -18.6% (active). Consider `c1ccc(Nc2cc(-c3cccnc3)[nH]n2)cc1`, for which the growth was 89.3%. `Nc1ncnc2c1ncn2C1OC(CO)C2OC21` (stereo unspecified): the growth was 114%. For the compound `COc1cc(/C=N/NC(=O)c2ccccc2Nc2cccc(C(F)(F)F)c2)cc(OC)c1OC`, the growth was -5.58% (active). `N#Cc1c(-c2ccccc2)cc(-c2ccccc2)n(CCCC(=O)O)c1=O`: the growth is 103%. Turning to `COc1cc(N2C(=O)[C@H](c3ccccc3)C2c2ccc(SC)cc2)cc(OC)c1OC` (stereo partly specified), the growth was -45.7% (active). Consider `COc1ccc(NC(=O)CSc2nc(C)c(C(C)=O)n2-c2ccc([N+](=O)[O-])cc2)cc1`, for which the growth was 121%. Regarding `COc1ccc(NC(=O)c2ccc(Nc3ncnc4c3cnn4-c3cccc(F)c3)cc2)cc1`, the growth is 94.9%. As for `CC[C@H](C)[C@H](NC(=O)[C@H](CCCCN)NC(=O)[C@H](CCCCN)NC(=O)[C@@H](NC(=O)[C@@H](NC(=O)[C@@H](N)Cc1cnc[nH]1)[C@@H](C)CC)[C@@H](C)CC)C(=O)N[C@@H](CCCNC(=N)N)C(=O)N[C@H](C(=O)N[C@@H](Cc1c[nH]c2ccccc12)C(=O)N[C@@H](Cc1ccc(O)cc1)C(=O)N[C@@H](CCCNC(=N)N)C(=O)N[C@@H](CCCCN)C(=O)N[C@@H](C)C(=O)N[C@@H](Cc1c[nH]c2ccccc12)C(=O)N[C@@H](Cc1cnc[nH]1)C(=O)N[C@H](C(=O)N[C@@H](CC(C)C)C(=O)NCC(=O)N[C@@H](CCCCN)C(=O)N[C@H](C(N)=O)C(C)C)C(C)C)[C@@H](C)O`, the growth is 89.5%. `Cc1ccc(C(=O)NN2C(=O)CSC2c2ccc(Cl)cc2)cn1` (stereo unspecified): the growth is 139%. For `CCN1CCN(c2nc(NCCCNc3ccnc4cc(Cl)ccc34)c3ccccc3n2)CC1`, the growth is -51.4% (active). Turning to `COC(=O)C1=Nc2ccc(F)cc2/C1=C\c1sc(Nc2ccc(O)cc2)nc1O`, the growth was 54.8%. For the compound `COc1ccc2c(c1)[n+](=O)c(C(=O)/C=C/c1cc(OC)c(OC)c(OC)c1)c(C)n2[O-]`, the growth is 42.6%. The same measure for `CCCCNc1cc(-c2cn[nH]c2-c2cc(C)cc(OC)c2)nc(-c2cccnc2)n1`: 105%; for `c1ccc2c(c1)Nc1ccncc1S2`: 132%; for `COc1cc(CNS(=O)(=O)c2ccc(C)cc2)ccc1OCc1cn(-c2ccc(F)cc2)nn1`: 114%. Take `COC(=O)c1c2c(c(C)[n+]([O-])c1C)C(=O)C=C(NCc1ccc(Br)cc1)C2=O`: the growth is -19.4% (active). On to `C=C1C(=O)O[C@H]2[C@H]1CC/C(COC(=O)/C=C\C(=O)NCc1ccc(Cn3c(=O)sn(-c4ccccc4)c3=O)cc1)=C\CC[C@@]1(C)O[C@@H]21`, for which the growth was -3.22% (active).

In the case of `COc1ccccc1S(=O)(=O)Nc1ccc2c3c(cc(CCC(=O)NCCCCNc4cccc5c4C(=O)N(C4CCC(=O)NC4=O)C5=O)cc13)C(=O)N2C` (stereo unspecified), the growth is -1.81% (active). Under `COC(=O)C12C3C(=O)N(c4ccc(OC)cc4)C(=O)C3C(c3cn(-c4ccccc4)nc3C)N1[C@H](c1cn(-c3ccccc3)nc1C)[C@@H]1C(=O)N(c3ccc(OC)cc3)C(=O)[C@@H]12` (stereo partly specified) stands 106%. For the compound `COC(=O)C(CCC(=O)CCl)N1C(=O)c2ccccc2C1=O` (stereo unspecified), the growth is 84.5%. The same measure for `CCN(CCCNc1cc2c(c(N)c1S(=O)(=O)O)C(=O)c1ccccc1C2=O)c1ccccc1`: 84.9%; for `O=[N+]([O-])c1ccc2nc3c4ccccc4c4ccccc4c3nc2c1`: 77.2%.

With `CCOC(=O)C1CCc2c(ccc3ccccc23)N1CCC#N` (stereo unspecified), the growth was 110%. Under `Cc1ccc2nc(Cl)c(Cn3nnnc3SCc3ccccc3)cc2c1` stands 97.4%; under `COC(=O)[C@]12CC[C@@H](C)[C@H](C)[C@@H]1C1=CC[C@@H]3[C@@]4(C)C(C#N)=CC(C)=C4CC[C@@]3(C)[C@]1(C)CC2`, -19.3% (active).

Take `COc1ccc(-c2n/c(=C\c3c(O)[nH]c4ccc(OC)cc34)cc3c2=Nc2ccccc2-3)cc1`: the growth is 81%. For `COc1ccc(-c2nn(-c3ccc(NC(=O)c4ccc(Cl)c(C(F)(F)F)c4)cc3)cc2-c2ccncc2)cc1Cl`, the growth is 2.89% (active). As to `COc1cc(-c2cc(/C=C3\C(=O)Nc4ccc(Cl)cc43)[nH]n2)cc(OC)c1OC`, the growth is -26% (active). Consider `OCCN1CCCN(CCCN2c3ccccc3Sc3ccc(C(F)(F)F)cc32)CC1`, for which the growth is 45%. As for `COc1cc2cc(Oc3ccc(NC(=O)Nc4ccc(C(F)(F)F)cc4)cc3)c(C)nc2cc1OC`, the growth was 75.3%. In the case of `CC(C)OC(=O)c1ccc2n1CCCc1cnc(Nc3ccccc3)nc1-2`, the growth is 79.1%. Consider `C/C(=N\NC(=O)Cn1c(-c2ccc(S(C)(=O)=O)cc2)nc2cc(Cl)ccc21)c1ccc(Cl)cc1`, for which the growth is 88.2%. With `CCCCCCCCC(=O)OCCCC(CCC(CCC1CCCO1)OC(=O)CCCCCCCC)OC(=O)CCCCCCCC` (stereo unspecified), the growth is 89%. In the case of `NC(=Nc1ccccc1)SCCCSC(N)=Nc1ccccc1`, the growth was 82.6%.

On to `COC(=O)c1nc(-c2ccccc2)oc1S(=O)(=O)N1CCC(C(N)=O)CC1`, for which the growth was -33.2% (active). As to `Cc1[nH]c(C(=O)Nc2ccccc2OC2CCN(CCN3CCOCC3)CC2)c(Cl)c1Cl`, the growth was 97.9%.

In the case of `CC(C)(C)c1cc(C=O)cc(C(C)(C)C)c1O`, the growth was -23.5% (active). For `CC(C)c1ccc(-n2c(=S)[nH]c3sc4c(c3c2=O)CCC(=O)C4)cc1`, the growth is 75.4%.

As to `O=C(O)CS(=O)c1ccc(Cl)cc1` (stereo unspecified), the growth was 86.2%.

On to `C/C(=C\CCc1ccoc1)CC/C=C(\C)CCCNc1ccc(F)cc1`, for which the growth is 9.6% (active). In the case of `Cn1cc(-c2csc(-c3c[nH]c4ncccc34)n2)c2cc(F)cnc21`, the growth was 79.8%.

Turning to `CCNCCNc1cc(C2CCCC2)c(C#N)c2nc3ccccc3n12`, the growth was -59.3% (active). Regarding `CCCCCC/C=C\CCCCCCCCCc1cc(O)cc(OC)c1O`, the growth was -44.7% (active). With `Brc1ccc(-c2csc(Nc3ccccn3)n2)cc1`, the growth was 79.2%.

(Values after PubChem BioAssay (NCI).)
